Assay results taken from the supplement of paper PMC7366291.
Counter-ions that a name gives are not always drawn. ± gives the standard deviation of the averaged measurements.

Test system: Danio rerio Tg(wt1b:EGFP) embryo, pronephros
Assay: pronephric angle neck segment to proximal convoluted tubule (mean of left and right), fold change vs DMSO control; higher = larger pronephric angle
Conditions: 25 µM; exposure: 24-48 hpf
Summary of the method: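 Every feature is expressed as a fold change relative to the averaged DMSO-treated embryos of the same day. The exposure ran from 24 to 48 hpf at 28.5°C, with dechorionated Tg(wt1b:EGFP) zebrafish embryos in HEPES-buffered E3 containing 0.003% PTU, 0.5% DMSO and 25 μM compound. Dorsal pronephros images taken in agarose-filled 96-well plates were reduced to maximum projections, on which 16 reference points were set by hand in Fiji for a macro to compute distances and angles. Values more than 2 SD from the feature mean were not used.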

Row | Structure (SMILES) | pronephric angle neck segment
1 | CN(C)C(=O)Oc1cc(OC(=O)N(C)C)cc(C(O)CNC(C)(C)C)c1 (configuration not stated) [Bambuterol hydrochloride] | 1.01 ± 0.021
2 | CC(O)(CS(=O)(=O)c1ccc(F)cc1)C(=O)Nc1ccc(C#N)c(C(F)(F)F)c1 (configuration not stated) [Bicalutamide] | 0.971 ± 0.002
3 | C[N+]1(C)CCCC(OC(=O)C(O)(c2ccccc2)c2ccccc2)C1 (configuration not stated) [Mepenzolate bromide] | 1 ± 0.054
4 | CC(C)N(CCC(C(N)=O)(c1ccccc1)c1ccccn1)C(C)C (configuration not stated) [Disopyramide] | 1.05 ± 0.038
5 | C[N+]1([O-])[C@@H]2C[C@@H](OC(=O)[C@H](CO)c3ccccc3)C[C@H]1[C@@H]1O[C@@H]12 (some centres not stated) [Scopolamin-N-oxide hydrobromide] | 0.9285 ± 0.0031
6 | C=CC[C@]1(O)CC[C@H]2[C@@H]3CCC4=CC(=O)CCC4=C3C=C[C@@]21C [Altrenogest] | 0.981 ± 0.072
7 | O=[N+]([O-])O[C@@H]1CO[C@H]2[C@@H]1OC[C@@H]2O [Isosorbide mononitrate] | 0.986 ± 0.021
